A selection: hits, their analogues and other compounds. The true share with any hit is near 31%.
CYP2C9 activ: human CYP2C9 activators, primary screen, biochemical, luminescence; recombinant CYP2C9, luciferin-H conversion; hits give high values; factor 1 = untreated enzyme, 0 = blocked; activation factor at 5 µM; 1.4% of 96,000 active;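 active = activation factor of 2 or more for CYP2C9 at a 5 µM dose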
Target sequence (P11712 whole entry, looked up): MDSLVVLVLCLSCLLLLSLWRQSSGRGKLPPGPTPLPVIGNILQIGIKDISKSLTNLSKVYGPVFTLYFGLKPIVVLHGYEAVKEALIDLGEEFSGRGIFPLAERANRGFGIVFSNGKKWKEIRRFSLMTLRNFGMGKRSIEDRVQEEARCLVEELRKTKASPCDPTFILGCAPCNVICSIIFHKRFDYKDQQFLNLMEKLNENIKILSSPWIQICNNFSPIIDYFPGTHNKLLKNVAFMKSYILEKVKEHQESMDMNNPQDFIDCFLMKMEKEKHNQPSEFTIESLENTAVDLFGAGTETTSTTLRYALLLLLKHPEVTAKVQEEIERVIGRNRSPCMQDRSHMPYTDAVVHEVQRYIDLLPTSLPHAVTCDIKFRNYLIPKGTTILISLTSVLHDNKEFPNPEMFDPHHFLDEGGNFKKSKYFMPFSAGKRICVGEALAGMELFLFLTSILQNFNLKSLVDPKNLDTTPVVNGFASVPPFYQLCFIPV
CYP2C19 activ: human CYP2C19 activators, primary screen, biochemical, luminescence | Cytochrome P450 2C19 (Homo sapiens), P33261 | recombinant CYP2C19, luciferin-H EGE luminescence; hits give high values; 0 = fully inhibited enzyme, 1 = untreated enzyme | activation factor at 5 µM | 96,000 tested, under 10 active | AID 1025, 2008;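 active = activation factor of at least 2 at 5 µM in the primary screen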
CYP2C9 inh: blockers of cytochrome P450 2C9 activity – biochemical, luminescence, ADME assay, primary screen; P11712; CYP2C9 Supersomes, luciferin-H conversion; inhibition, % at 5 µM; 20% of 96,000 active;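 active = blocking of liver enzyme CYP2C9 beyond about 50% at 5 µM, limit read from the data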
CYP2C19 inhib: blockers of cytochrome P450 2C19 activity – biochemical, luminescence, ADME assay, primary screen; inhibition, % at 5 µM; CYP2C19 Supersomes, luciferin-H EGE luminescence, 30 min; P33261; 21% of 96,000 active;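 active = CYP2C19 inhibition above a set limit at 5 µM in the primary screen, cut at about 50% in these data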
PLAP act: PLAP enzyme activators, biochemical, luminescence, HTS. activation fold at 20 µM. purified PLAP enzyme, luminescent substrate read-out; hits give high values. Alkaline phosphatase, placental type (Homo sapiens), P05187. 1.2% of 96,000 active; in the data active = activation fold above about 2
Hits are given with their value.

Screening CCN(CC)CCCN1C(=O)C(=O)/C(=C(/O)c2ccc3c(c2)CC(C)O3)C1c1ccncc1 (stereo unspecified) returned CYP2C9 activ inactive, CYP2C19 activ inactive, CYP2C9 inh inactive, CYP2C19 inhib inactive and PLAP act inactive.
Cc1ccc(NC(=O)/C(=C\c2ccc3c(c2)OCO3)NC(=O)c2ccco2)cc1 was read as CYP2C9 activ inactive, CYP2C19 activ inactive, CYP2C9 inh 83.8, CYP2C19 inhib inactive and PLAP act inactive.
Screening c1ccc2nc(N3CCOCC3)cnc2c1 returned CYP2C9 activ inactive, CYP2C19 activ inactive, CYP2C9 inh inactive, CYP2C19 inhib inactive and PLAP act inactive.
Screening COc1ccccc1CC(=O)Nc1ccc(-c2nnc(-c3ccco3)o2)cc1 returned CYP2C9 activ inactive, CYP2C19 activ inactive, CYP2C9 inh inactive, CYP2C19 inhib inactive and PLAP act inactive.
`CN(C)CCOCCSc1ccc(Cl)cc1` gave CYP2C9 activ inactive, CYP2C19 activ inactive, CYP2C9 inh inactive, CYP2C19 inhib inactive and PLAP act inactive.
Cc1ccc(-n2nc(C(=O)O)cc2-c2ccccc2)cc1 was read as CYP2C9 activ inactive, CYP2C19 activ inactive, CYP2C9 inh inactive, CYP2C19 inhib inactive and PLAP act inactive.
`COCCn1c(SCCCC(=O)c2ccc(Br)cc2)nnc1-c1ccncc1` gave CYP2C9 activ inactive, CYP2C19 activ inactive, CYP2C9 inh 85, CYP2C19 inhib 94 and PLAP act inactive.
`O=C(NC1=NCCS1)c1cccc(S(=O)(=O)N2CCCCC2)c1` gave CYP2C9 activ inactive, CYP2C19 activ inactive, CYP2C9 inh inactive, CYP2C19 inhib inactive and PLAP act inactive.
Cc1c(C=O)c(C=O)c(C)n1Cc1ccccc1 was read as CYP2C9 activ inactive, CYP2C19 activ inactive, CYP2C9 inh inactive, CYP2C19 inhib 62 and PLAP act inactive.
Screening N#Cc1nc(COc2cccc(Cl)c2)oc1NCc1ccco1 returned CYP2C9 activ inactive, CYP2C19 activ inactive, CYP2C9 inh 85, CYP2C19 inhib 50 and PLAP act inactive.
For c1ccc2c(CCNc3ncnc4nc[nH]c34)c[nH]c2c1 the results were CYP2C9 activ inactive, CYP2C19 activ inactive, CYP2C9 inh inactive, CYP2C19 inhib 83 and PLAP act inactive.
`CCCCn1cnc2c(cnn2-c2ccc(F)cc2)c1=O` gave CYP2C9 activ inactive, CYP2C19 activ inactive, CYP2C9 inh 56.0, CYP2C19 inhib inactive and PLAP act inactive.
Screening CCCOC(=O)c1ccc(NC(=O)c2cc(OC)c(OC)c(OC)c2Br)cc1 returned CYP2C9 activ inactive, CYP2C19 activ inactive, CYP2C9 inh 65, CYP2C19 inhib 74 and PLAP act inactive.
`Cc1ccccc1NC(=O)C1CCCN1C(=O)NC1CCCCC1` (stereo unspecified) gave CYP2C9 activ inactive, CYP2C19 activ inactive, CYP2C9 inh inactive, CYP2C19 inhib inactive and PLAP act inactive.
Screening CCOC(=O)CSc1ncc(-c2ccccc2)cn1 returned CYP2C9 activ inactive, CYP2C19 activ inactive, CYP2C9 inh inactive, CYP2C19 inhib inactive and PLAP act inactive.
Screening CCCOc1ccc(C(=O)N2CC3(CC(c4cccc(NC(=O)[C@@H]5CCC(=O)N5)c4)=NO3)C[C@H]2C(=O)NC2(C(N)=O)CC2)cc1 (stereo partly specified) returned CYP2C9 activ inactive, CYP2C19 activ inactive, CYP2C9 inh inactive, CYP2C19 inhib inactive and PLAP act inactive.
Screening Cn1nnnc1SCC(=O)Nc1ccc(Oc2ccc(Cl)cc2)cc1 returned CYP2C9 activ inactive, CYP2C19 activ inactive, CYP2C9 inh inactive, CYP2C19 inhib inactive and PLAP act inactive.
`CCOC(=O)c1cc2c(C(F)(F)F)cc(-c3ccccc3)nc2o1` gave CYP2C9 activ inactive, CYP2C19 activ inactive, CYP2C9 inh inactive, CYP2C19 inhib inactive and PLAP act inactive.
For CC1=C(C(=O)Nc2ccccc2)C(c2ccco2)NC(=S)N1 (stereo unspecified) the results were CYP2C9 activ inactive, CYP2C19 activ inactive, CYP2C9 inh inactive, CYP2C19 inhib inactive and PLAP act inactive.
`CCC(C)c1ccccc1NC(=S)Nc1cccnc1` (stereo unspecified) gave CYP2C9 activ inactive, CYP2C19 activ inactive, CYP2C9 inh inactive, CYP2C19 inhib inactive and PLAP act inactive.
`CSc1ccccc1NC(=O)CN(c1cccc(C)c1)S(C)(=O)=O` gave CYP2C9 activ inactive, CYP2C19 activ inactive, CYP2C9 inh 53, CYP2C19 inhib 51 and PLAP act inactive.
Screening c1ccc(C(c2c[nH]c3ccccc23)c2c[nH]c3ccccc23)nc1 returned CYP2C9 activ inactive, CYP2C19 activ inactive, CYP2C9 inh 95, CYP2C19 inhib 54 and PLAP act inactive.
For Cc1cc(NC(=O)C2C3C(=O)N(Cc4ccc(Cl)cc4)C(C(=O)NCc4ccccc4)C34C=CC2(C)O4)no1 (stereo unspecified) the results were CYP2C9 activ inactive, CYP2C19 activ inactive, CYP2C9 inh 83.1, CYP2C19 inhib inactive and PLAP act inactive.
For CCOc1cccc(-c2nnc3sc(COc4ccc(C)cc4)nn23)c1 the results were CYP2C9 activ inactive, CYP2C19 activ inactive, CYP2C9 inh 64, CYP2C19 inhib 54 and PLAP act inactive.
For O=C(c1ccc(Cn2c(=O)[nH]c3ccccc3c2=O)cc1)N1CCN(c2ccc(F)cc2)CC1 the results were CYP2C9 activ inactive, CYP2C19 activ inactive, CYP2C9 inh 62, CYP2C19 inhib 88 and PLAP act inactive.
C=CCn1c(SC(C)C(=O)NCCC2=CCCCC2)nc2ccccc2c1=O (stereo unspecified) was read as CYP2C9 activ inactive, CYP2C19 activ inactive, CYP2C9 inh 56.0, CYP2C19 inhib inactive and PLAP act inactive.
`CCN(CCCNC(=O)COc1cc(=O)n(C)c2ccccc12)c1cccc(C)c1` gave CYP2C9 activ inactive, CYP2C19 activ inactive, CYP2C9 inh inactive, CYP2C19 inhib inactive and PLAP act inactive.
`O=C(CSc1nnc(-c2ccccn2)n1Cc1ccccc1)Nc1ccc2c(c1)OCO2` gave CYP2C9 activ inactive, CYP2C19 activ inactive, CYP2C9 inh inactive, CYP2C19 inhib inactive and PLAP act inactive.
Cn1c(=O)c2nc(-c3ccccc3)oc2c2ccccc21 was read as CYP2C9 activ inactive, CYP2C19 activ inactive, CYP2C9 inh inactive, CYP2C19 inhib inactive and PLAP act inactive.
For COc1cccc(-n2c(C)nn(C)c2=O)c1 the results were CYP2C9 activ inactive, CYP2C19 activ inactive, CYP2C9 inh inactive, CYP2C19 inhib inactive and PLAP act inactive.
